# Test results as given in paper PMC4336329 (PLoS ONE, 2015).
# About 14,000 (4.5%) of roughly 310,000 compounds showed an effect of 50% or more. Effects have a minus sign here. This is one part of a sample in which strong results are shown more often than they occur.
# Target: human ether-à-go-go-related gene (hERG) potassium channel (human, UniProt Q12809)
# Assay: primary screen, population patch clamp on CHO cells stably expressing hERG; higher = less effect of the substance
# 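Also: peak tail current of the secondary pulse compared with the same well before compound.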
# Sequence of human ether-à-go-go-related gene (hERG) potassium channel (Q12809 whole entry, looked up): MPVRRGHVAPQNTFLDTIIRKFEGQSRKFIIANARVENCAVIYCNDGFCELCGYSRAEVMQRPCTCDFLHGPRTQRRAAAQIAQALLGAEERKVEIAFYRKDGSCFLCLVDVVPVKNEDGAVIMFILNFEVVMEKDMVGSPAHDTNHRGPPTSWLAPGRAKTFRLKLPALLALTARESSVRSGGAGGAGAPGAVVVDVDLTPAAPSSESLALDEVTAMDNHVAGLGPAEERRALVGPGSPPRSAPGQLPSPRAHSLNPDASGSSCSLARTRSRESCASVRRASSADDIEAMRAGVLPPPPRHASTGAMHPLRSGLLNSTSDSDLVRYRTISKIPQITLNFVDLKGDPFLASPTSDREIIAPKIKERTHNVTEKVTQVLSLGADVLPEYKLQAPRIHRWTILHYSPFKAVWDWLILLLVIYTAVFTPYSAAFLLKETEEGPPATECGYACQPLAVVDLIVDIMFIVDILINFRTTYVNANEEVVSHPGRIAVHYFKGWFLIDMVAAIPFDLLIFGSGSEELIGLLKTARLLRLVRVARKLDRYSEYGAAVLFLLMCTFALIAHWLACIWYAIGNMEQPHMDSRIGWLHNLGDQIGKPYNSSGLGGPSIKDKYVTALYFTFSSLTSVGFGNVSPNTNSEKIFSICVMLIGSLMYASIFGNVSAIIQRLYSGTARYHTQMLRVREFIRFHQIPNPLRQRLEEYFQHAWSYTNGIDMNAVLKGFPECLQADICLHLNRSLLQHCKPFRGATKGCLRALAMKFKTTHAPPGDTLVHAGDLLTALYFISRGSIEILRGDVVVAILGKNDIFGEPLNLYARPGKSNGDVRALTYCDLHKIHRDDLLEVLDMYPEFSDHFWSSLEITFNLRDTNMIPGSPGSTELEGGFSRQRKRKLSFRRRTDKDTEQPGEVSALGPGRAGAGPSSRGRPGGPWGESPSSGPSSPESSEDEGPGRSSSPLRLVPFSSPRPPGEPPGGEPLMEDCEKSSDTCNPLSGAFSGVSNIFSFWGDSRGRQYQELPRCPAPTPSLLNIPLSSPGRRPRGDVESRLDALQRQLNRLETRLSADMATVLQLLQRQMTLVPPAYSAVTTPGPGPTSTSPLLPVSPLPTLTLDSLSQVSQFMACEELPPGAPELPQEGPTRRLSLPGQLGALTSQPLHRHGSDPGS
row,Structure (SMILES),"hERG current change (%, negative = inhibition) at 10uM [%]"
1,CCCCNC(=O)CCn1nc(-c2ccccc2)ccc1=O,-40
2,COc1ccc(-n2nc(C(=O)NCC(=O)NCCCN3CC(C)CC(C)C3)c3ccccc3c2=O)cc1Cl (stereo not shown),-62.3
3,CN(C)CCN(Cc1cc2cc3c(cc2[nH]c1=O)OCO3)C(=S)NCc1ccco1,-11.4
4,CC(C)CCNC1=CC(=O)CC(c2ccccc2)C1 (stereo not shown),-33.2
5,CC[n+]1ccccc1/C=C1\Sc2ccc(C)cc2N1C.[I-],-62.5
6,Cc1ccc(S(=O)(=O)NCCSc2ccccc2)cc1[N+](=O)[O-],-0.246
7,CC(=O)N1CCC2(CC1)CC(=O)c1cc(OCC(=O)N3CCC4(CC3)OCCO4)ccc1O2,18.5
8,O=C(COC(=O)c1ccc(F)cc1F)NC1CC1,23
9,CC1(C)Cc2c(c(N3CCOCC3)nc3sc(C(N)=O)c(N)c23)CO1,-5.66
10,CCCC(=O)N(CCN1CCOCC1)c1nc2c(OCC)cccc2s1.Cl,9.08
11,Cn1c(=O)c2c(ncn2CC(=O)OCC(=O)NC(c2ccccc2)c2ccccc2)n(C)c1=O,-2.22
12,CN1C(=O)Cc2cc(S(=O)(=O)N3CCN(c4cccc(Cl)c4)CC3)ccc21,15.3
13,CCOC(=O)c1ccc(NC(=S)N2CCSC2c2ccc(Br)cc2)cc1 (stereo not shown),5.4
14,CC(C)CCn1cnc2c(cnn2-c2ccc(F)cc2)c1=O,-3.95
15,O=c1c2c(-c3ccc(Cl)cc3)csc2nc2n1CCC2,-28.9
16,CCOC(=O)c1cc2c(=O)n3ccccc3nc2n(CC2CCCO2)c1=NC(C)=O (stereo not shown),-1.13
17,CCn1ccnc1CN(C)C(=O)C1CCC(=O)N(Cc2cccc(F)c2)C1 (stereo not shown),-11.9
18,CCCCC(CC)CNC(=O)C1CCCN(S(=O)(=O)c2cnc[nH]2)C1 (stereo not shown),3.45
19,Cc1ccc(C)c(NC(=O)C2CCC(C)(C(=O)O)C2(C)C)c1 (stereo not shown),-18.4
20,Cc1c(Cl)cccc1NC(=O)CN1CCN(CCN=CC2=C(O)CC(c3ccccc3)CC2=O)CC1 (stereo not shown),-19.9
21,COc1ccc(NC(=O)CN2CCN(c3ccccc3F)CC2)cc1,-18.1
22,CC(=O)c1ccc(-c2ccc(C(=O)NC3CC(C)(C)NC(C)(C)C3)o2)cc1,-122
23,CCCC(=O)Nc1sc2c(c1C#N)CCCC2,4.29
24,O=c1[nH]c(=O)n(-c2ccccc2Cl)c(O)c1C=NCCN1CCCCC1,6.09
25,CCN(CC)CCOC(=O)c1ccc(NC(=O)c2ccc(Cl)c(S(=O)(=O)N3CCCCCC3)c2)cc1.Cl,13.7

row,Structure (SMILES),"hERG current change (%, negative = inhibition) at 10uM [%]"
1,Cc1ccc2c(c1)N(C(=O)CCC(=O)NCCCN(C)Cc1ccccc1)CCO2,-68.3
2,Nc1ccc(CCN2CCN(c3cccc(C(F)(F)F)c3)CC2)cc1,-67.2
3,O=C(c1ccccc1)N1CCN(C2c3cccc4cccc(c34)C2NS(=O)(=O)c2ccccc2)CC1 (stereo not shown),-21.9
4,CCc1ccc(NC(=O)CC2C(=O)N(c3ccc(C)cc3)C(=O)N2C2CC2)cc1 (stereo not shown),-4.46
5,O=C1CN(C(=O)CCN2CCOCC2)C(c2ccccc2)c2cc(Br)ccc2N1 (stereo not shown),-60.5
6,Cc1ccccc1OCCOCCN1CCCCCC1.O=C(O)C(=O)O,-29.3
7,Cl.O=C(c1ccc(Cl)cc1)N1CCN(CCc2ccccn2)CC1,-69
8,Cc1cccc(-c2ncc(CN3CCC(CO)(CCCc4ccccc4)CC3)cn2)c1,-54.1
9,CCCCc1cc(=O)oc2cc(OCC(=O)N3C[C@H]4C[C@@H](C3)c3cccc(=O)n3C4)c(Cl)cc12,-62.5
10,COc1ccc(-c2noc(CN3CCC(Cc4ccccc4)CC3)n2)cc1,-8.3
11,O=C(NCCc1ccccc1)c1ccc(CS(=O)(=O)c2ccc(Cl)cc2)o1,-2.15
12,CC(C)(C)c1ccc(NC(=O)N2CCCN(c3ccc([N+](=O)[O-])cn3)CC2)cc1,-25.9
13,C/C(=N\Nc1nccnc1Cl)c1ccc([N+](=O)[O-])cc1,-4.09
14,Cc1cccc(OCCCN2CCCCCC2)c1,-28.2
15,Cc1cccc2cc(CN(Cc3ccco3)C(=O)NC3CCCCC3)c(=O)[nH]c12,-38.9
16,O=C(CCc1nc(-c2ccccc2Cl)no1)NC1CCCCC1,10.6
17,COc1ccccc1N(CC(O)CN1CCCCC1)S(=O)(=O)c1ccc(C)cc1 (stereo not shown),-29.7
18,COc1ccccc1NC(=O)CN1CCC(c2nc3ccccc3[nH]2)CC1,-43.6
19,NNc1nc2cc3c(cc2s1)OCCO3,14.1
20,CC1CCCCC1NC1CCN(C)CC1 (stereo not shown),23.9
21,CSc1ccccc1C(=O)N1CCC2(CC1)CC(=O)c1ccccc1O2,-61
22,COc1cccc(-n2ccnc2SCC(=O)N2CCCc3ccccc32)c1,-10
23,Cc1ccccc1OCC(O)CN1CCN(CCN2C(=O)c3cccc4cccc(c34)C2=O)CC1 (stereo not shown),-74.2
24,COc1cccc(OC)c1OCC(O)CN1CCN(c2ccc(F)cc2)CC1.Cl (stereo not shown),-74.9
25,Cc1ccc(C)c(NC(=O)CSc2nc(=O)n(CCN3CCOCC3)c3c2CCCC3)c1,-24.2

row,Structure (SMILES),"hERG current change (%, negative = inhibition) at 10uM [%]"
1,NC(=S)N/N=C/c1cn(-c2ccccc2)nc1-c1cccnc1,11.8
2,CN1CCN(CC(O)COc2ccc(OCC(O)CN3CCN(C)CC3)cc2)CC1 (stereo not shown),-7.27
3,COc1ccc(CN2C(=O)CN(C3CCCCCC3)C(=O)C2c2ccc(F)cc2)cc1 (stereo not shown),3.27
4,CCCCCCOC(=O)C(C#N)c1nc2ccccc2nc1N1CCN(C)CC1 (stereo not shown),-74.7
5,O=C(N/N=C/c1ccco1)C1CC1c1ccccc1 (stereo not shown),-4.18
6,CCC1(OC(=O)c2ccccc2)CC(C)N(C)CC1C.Cl (stereo not shown),-7.85
7,Cc1ccc(C)c(NC(=O)CSc2nnc3n2CCCCC3)c1,11
8,CC(NC(=O)C(=O)NCCCn1ccnc1)c1ccccc1 (stereo not shown),15.6
9,CCOCCNC(=O)c1ccccc1C(=O)NCCOCC,-11.1
10,CCN(Cc1ccncc1)Cc1ccc(Br)cc1.O=C(O)C(=O)O,-5.38
11,O=C(O)C(=O)O.O=C(c1ccco1)N1CCN(S(=O)(=O)c2ccc([N+](=O)[O-])cc2)CC1,-39.8
12,Cc1cccc(N2CCN(C(=S)NCCc3ccccc3)CC2)c1C,-5.03
13,CCc1cccc(OCC(O)Cn2c(N3CCCCC3)nc3c2c(=O)[nH]c(=O)n3C)c1 (stereo not shown),13.7
14,COCCCNC(=O)CCn1nc(-c2ccc(Cl)cc2)ccc1=O,-27.9
15,Cc1ccc(C(=O)NCc2ccco2)cc1Br,-11.5
16,CCSc1nnc(NC(=O)CSc2nc3c(c(=O)n2CC)SC(C)C3)s1 (stereo not shown),6.95
17,CN(C)c1ccc(NC(=O)CN2C3CCCC2CC(NC(=O)c2ccccc2)C3)cc1 (stereo not shown),-65.3
18,Cc1ccc2c(c1)c1c(n2C)C(=O)CCC1,11.8
19,COc1ccc(NC(=O)[C@@H]2CCCN2C(=O)[C@@H]2Cc3ccccc3CN2C(=O)OC(C)(C)C)cc1,14.8
20,O=C(c1ccccc1)N1CCN(c2ccc([N+](=O)[O-])c(NCC3CCCO3)c2)CC1 (stereo not shown),-76.9
21,CCOC(=O)c1[nH]ncc1CN1CCC(Cc2cccc(OC)c2)(C(=O)OCC)CC1,-37.6
22,CN1CCc2nc(SCC(=O)Nc3ccc(OC(F)(F)F)cc3)c(C#N)c(-c3cccs3)c2C1,-12.8
23,CSc1nc2c(ccc3ccccc32)o1,12.9
24,CC(=O)Nc1ccc(N(C(=O)CNC(=O)c2cccs2)C(C(=O)NCC2CCCO2)c2ccccc2)cc1 (stereo not shown),13.2
25,COc1ccccc1C(=O)NC(=O)COc1cc(Cl)ccc1Cl,0.882

row,Structure (SMILES),"hERG current change (%, negative = inhibition) at 10uM [%]"
1,C[C@H](NC(=O)c1nc[nH]c1C(=O)N1CCN(C(=O)OC(C)(C)C)CC1)c1ccccc1,12.4
2,CC(=O)c1cccc([N+](=O)[O-])c1,17.7
3,COc1ccccc1CCNC(=O)C(=O)NCC1OCCN1S(=O)(=O)c1ccc([N+](=O)[O-])cc1 (stereo not shown),-46.7
4,CCN1CCN(CCCN(Cc2ccco2)C(=S)Nc2cccc(Cl)c2C)CC1,-61.2
5,COc1ccc(S(=O)(=O)N(Cc2cccnc2)Cc2cc3ccccc3[nH]c2=O)cc1,-18.6
6,CCOC(=O)N1CCN(C(=O)COc2cccc3c2CCN(CC)C3=O)CC1,6.35
7,COc1ccc(C(=O)/C=C/Nc2cc(C)on2)cc1,3.9
8,COc1cc(CN2CCN(S(=O)(=O)c3ccc(F)cc3)CC2)cc(OC)c1OC.O=C(O)C(=O)O,-5.89
9,CCN(Cc1ccc(OC)c(F)c1)C(=O)c1cc2ccccc2o1,-24.7
10,COc1ccc(Cn2nnnc2C(c2ccccn2)N2CCN(c3cc(Cl)ccc3C)CC2)cc1 (stereo not shown),-9.87
11,CC(C)[N+]12CCC(CC1)C(C(O)(c1ccccc1)c1ccccc1)C2.[I-] (stereo not shown),16.9
12,COc1cc2ccccc2cc1C(=O)N(CCN(C)C)c1nc2c(C)cccc2s1.Cl,19.2
13,CC(=O)Cn1ncc(N2CCOCC2)c(Cl)c1=O,4.26
14,COC(=O)c1cc(C(=O)OCC(=O)N(C)C2CCS(=O)(=O)C2)cc([N+](=O)[O-])c1 (stereo not shown),7.96
15,CC(C)(C)c1cc(NCCCn2ccnc2)n2ncc(-c3ccc(Cl)cc3)c2n1,12.1
16,Cc1ccc(OCC(=O)N2CCN(c3ccc([N+](=O)[O-])c(N4CCOCC4)c3)CC2)cc1,-71.4
17,O=P(O)(O)O.c1ccc(CN(CC2=NCCN2)c2ccccc2)cc1,-17.3
18,CC(C)NC(=O)COC(=O)CNC(=O)c1cc(Cl)cc([N+](=O)[O-])c1,-0.0659
19,CC(C)c1cccc(OCCN2CCCC2)c1,5.18
20,COc1ccc(C(=O)CN2C(=O)c3ccccc3C2=O)cc1,7.16
21,COc1ccccc1NC(=O)c1sc2nc(-c3ccco3)ccc2c1N,1.24
22,CCc1ccc(S(=O)(=O)NCc2cn3ccsc3n2)s1,6.83
